Measured values reported in the supplement of paper PMC11732987, “Enantioselective OTUD7B fragment discovery through chemoproteomics screening and high-throughput optimisation” (Communications Chemistry, 2025).

How the values were obtained:
Experiment in all cases: log2 ratio of Biotin-Ahx-Ub-VS probe labelling (fragment/DMSO); higher = less target engagement (more negative = stronger competition), active = hit call of the paper (q ≤ 0.05, log2 ratio ≤ -1)
Settings in all cases: compound concentration: 200 uM; treatment time: 3 h
[1] = target: USP34 (UniProt Q70CQ2)
How it was run: (§1)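 Labelled DUBs were enriched with NeutrAvidin, digested with LysC and trypsin, and run by diaPASEF LC-MS/MS. The labelling used Biotin-Ahx-Ub-VS at 0.5 µM final for 1 h on HEK293T lysate (495 µg per sample) previously treated in triplicate with fragment at 200 µM or vehicle for 3 h. Values are average log2 fragment/vehicle ratios by unpaired t-test on global-median-normalised Spectronaut quantities of proteins with ≥2 unique peptides.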

[2] = target: T1, USP36 (UniProt Q9P275)
T1 sequence (whole entry): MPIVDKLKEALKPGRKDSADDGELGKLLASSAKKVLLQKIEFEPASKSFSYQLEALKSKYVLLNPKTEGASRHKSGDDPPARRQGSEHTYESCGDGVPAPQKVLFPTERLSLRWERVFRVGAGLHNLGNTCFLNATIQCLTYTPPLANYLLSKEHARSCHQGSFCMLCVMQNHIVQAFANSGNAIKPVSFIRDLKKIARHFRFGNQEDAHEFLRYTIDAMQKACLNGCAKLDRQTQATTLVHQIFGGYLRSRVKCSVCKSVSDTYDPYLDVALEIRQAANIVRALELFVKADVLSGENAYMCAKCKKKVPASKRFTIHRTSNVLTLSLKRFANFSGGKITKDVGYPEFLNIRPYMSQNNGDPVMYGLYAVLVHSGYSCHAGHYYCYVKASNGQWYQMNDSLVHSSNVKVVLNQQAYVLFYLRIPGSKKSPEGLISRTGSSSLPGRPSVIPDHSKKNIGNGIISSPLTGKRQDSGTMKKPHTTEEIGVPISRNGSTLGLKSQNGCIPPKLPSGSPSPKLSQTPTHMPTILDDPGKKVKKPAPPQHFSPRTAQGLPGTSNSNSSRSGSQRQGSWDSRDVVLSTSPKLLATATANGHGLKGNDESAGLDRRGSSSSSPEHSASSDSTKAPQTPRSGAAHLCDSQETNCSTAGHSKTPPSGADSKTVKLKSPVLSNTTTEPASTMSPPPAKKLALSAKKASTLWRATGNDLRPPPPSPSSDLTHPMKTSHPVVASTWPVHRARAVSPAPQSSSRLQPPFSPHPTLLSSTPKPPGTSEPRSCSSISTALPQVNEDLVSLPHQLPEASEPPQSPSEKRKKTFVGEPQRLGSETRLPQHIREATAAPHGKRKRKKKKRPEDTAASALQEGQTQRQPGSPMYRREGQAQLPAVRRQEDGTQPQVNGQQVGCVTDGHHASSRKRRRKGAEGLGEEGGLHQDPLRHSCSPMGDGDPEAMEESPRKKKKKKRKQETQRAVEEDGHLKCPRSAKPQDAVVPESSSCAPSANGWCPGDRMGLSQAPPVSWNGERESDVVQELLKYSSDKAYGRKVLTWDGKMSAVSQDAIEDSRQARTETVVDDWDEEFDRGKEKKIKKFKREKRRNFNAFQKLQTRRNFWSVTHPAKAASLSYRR
How it was run: as §1

[3] = target: T2, USP38 (UniProt Q8NB14)
T2 sequence (whole entry): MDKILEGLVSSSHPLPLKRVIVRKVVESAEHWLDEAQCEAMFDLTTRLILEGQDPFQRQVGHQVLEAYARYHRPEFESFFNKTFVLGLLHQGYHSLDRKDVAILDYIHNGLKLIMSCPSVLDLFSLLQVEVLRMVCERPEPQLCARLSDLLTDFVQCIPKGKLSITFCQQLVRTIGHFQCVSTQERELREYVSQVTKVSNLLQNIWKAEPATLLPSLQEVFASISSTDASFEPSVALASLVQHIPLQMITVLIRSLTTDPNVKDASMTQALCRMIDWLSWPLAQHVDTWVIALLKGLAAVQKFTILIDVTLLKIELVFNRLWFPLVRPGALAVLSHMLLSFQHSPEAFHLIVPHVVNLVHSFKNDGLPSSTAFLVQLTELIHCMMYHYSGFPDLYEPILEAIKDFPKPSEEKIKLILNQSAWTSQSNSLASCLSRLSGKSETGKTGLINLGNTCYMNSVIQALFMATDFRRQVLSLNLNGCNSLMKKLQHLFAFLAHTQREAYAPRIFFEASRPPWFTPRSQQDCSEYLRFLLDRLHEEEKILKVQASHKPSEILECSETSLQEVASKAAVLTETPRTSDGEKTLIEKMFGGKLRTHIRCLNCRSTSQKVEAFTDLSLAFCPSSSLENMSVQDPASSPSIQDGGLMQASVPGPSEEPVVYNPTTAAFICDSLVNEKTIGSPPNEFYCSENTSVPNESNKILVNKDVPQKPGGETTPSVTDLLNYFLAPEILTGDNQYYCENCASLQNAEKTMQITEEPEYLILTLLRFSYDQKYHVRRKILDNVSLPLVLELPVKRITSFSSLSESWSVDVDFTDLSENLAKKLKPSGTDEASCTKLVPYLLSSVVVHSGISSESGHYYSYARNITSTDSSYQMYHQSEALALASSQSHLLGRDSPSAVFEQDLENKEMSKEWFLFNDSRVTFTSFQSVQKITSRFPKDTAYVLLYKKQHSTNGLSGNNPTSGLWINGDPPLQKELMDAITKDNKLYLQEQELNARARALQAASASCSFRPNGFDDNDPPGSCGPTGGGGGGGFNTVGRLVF
How it was run: as §1

[4] = target: T3, USP39 (UniProt Q53GS9)
T3 sequence (whole entry): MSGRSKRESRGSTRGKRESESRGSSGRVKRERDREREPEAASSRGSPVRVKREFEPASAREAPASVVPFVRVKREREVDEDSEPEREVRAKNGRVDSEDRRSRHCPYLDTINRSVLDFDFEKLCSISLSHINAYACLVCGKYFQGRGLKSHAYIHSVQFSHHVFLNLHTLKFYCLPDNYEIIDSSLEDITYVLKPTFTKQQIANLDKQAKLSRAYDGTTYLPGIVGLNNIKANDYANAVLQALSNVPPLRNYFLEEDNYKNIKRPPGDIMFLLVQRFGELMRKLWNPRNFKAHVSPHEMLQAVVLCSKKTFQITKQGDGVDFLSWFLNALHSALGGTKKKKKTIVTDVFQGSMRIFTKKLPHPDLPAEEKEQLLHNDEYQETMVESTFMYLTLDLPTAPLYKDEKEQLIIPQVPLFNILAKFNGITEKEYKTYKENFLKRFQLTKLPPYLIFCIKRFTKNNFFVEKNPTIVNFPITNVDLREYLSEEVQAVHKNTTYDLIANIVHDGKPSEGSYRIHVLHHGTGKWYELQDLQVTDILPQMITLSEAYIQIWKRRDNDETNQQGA
How it was run: as §1

[5] = target: T4, USP4 (UniProt Q13107)
T4 sequence (whole entry): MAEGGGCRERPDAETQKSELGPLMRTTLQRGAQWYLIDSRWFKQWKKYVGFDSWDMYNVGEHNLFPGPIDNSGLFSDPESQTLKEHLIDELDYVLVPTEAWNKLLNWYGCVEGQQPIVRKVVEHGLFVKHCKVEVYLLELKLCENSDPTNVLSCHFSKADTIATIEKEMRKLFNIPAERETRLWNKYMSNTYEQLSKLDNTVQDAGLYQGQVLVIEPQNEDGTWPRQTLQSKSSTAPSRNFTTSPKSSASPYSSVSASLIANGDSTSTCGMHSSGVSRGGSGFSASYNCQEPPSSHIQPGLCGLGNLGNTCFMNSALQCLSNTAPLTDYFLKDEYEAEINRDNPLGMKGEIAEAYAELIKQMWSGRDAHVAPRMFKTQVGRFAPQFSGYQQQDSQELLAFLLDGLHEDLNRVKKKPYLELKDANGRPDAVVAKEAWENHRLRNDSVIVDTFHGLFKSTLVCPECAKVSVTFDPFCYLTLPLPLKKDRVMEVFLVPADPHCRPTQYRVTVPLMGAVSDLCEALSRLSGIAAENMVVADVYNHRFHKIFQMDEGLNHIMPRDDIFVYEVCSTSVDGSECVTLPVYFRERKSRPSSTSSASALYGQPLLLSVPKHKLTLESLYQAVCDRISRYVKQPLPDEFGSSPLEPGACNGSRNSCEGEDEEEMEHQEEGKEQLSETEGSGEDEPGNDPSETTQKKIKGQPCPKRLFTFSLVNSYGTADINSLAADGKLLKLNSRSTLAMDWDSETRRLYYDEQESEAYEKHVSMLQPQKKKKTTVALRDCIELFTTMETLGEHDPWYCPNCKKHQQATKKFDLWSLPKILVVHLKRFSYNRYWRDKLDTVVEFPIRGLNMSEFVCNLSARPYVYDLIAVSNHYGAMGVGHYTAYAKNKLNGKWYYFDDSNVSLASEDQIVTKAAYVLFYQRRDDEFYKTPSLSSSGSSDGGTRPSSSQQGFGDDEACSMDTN
How it was run: as §1

Measured: log2 ratio of Biotin-Ahx-Ub-VS probe labelling

Chain of USP34 (Q70CQ2 whole entry, the tested form may be a part): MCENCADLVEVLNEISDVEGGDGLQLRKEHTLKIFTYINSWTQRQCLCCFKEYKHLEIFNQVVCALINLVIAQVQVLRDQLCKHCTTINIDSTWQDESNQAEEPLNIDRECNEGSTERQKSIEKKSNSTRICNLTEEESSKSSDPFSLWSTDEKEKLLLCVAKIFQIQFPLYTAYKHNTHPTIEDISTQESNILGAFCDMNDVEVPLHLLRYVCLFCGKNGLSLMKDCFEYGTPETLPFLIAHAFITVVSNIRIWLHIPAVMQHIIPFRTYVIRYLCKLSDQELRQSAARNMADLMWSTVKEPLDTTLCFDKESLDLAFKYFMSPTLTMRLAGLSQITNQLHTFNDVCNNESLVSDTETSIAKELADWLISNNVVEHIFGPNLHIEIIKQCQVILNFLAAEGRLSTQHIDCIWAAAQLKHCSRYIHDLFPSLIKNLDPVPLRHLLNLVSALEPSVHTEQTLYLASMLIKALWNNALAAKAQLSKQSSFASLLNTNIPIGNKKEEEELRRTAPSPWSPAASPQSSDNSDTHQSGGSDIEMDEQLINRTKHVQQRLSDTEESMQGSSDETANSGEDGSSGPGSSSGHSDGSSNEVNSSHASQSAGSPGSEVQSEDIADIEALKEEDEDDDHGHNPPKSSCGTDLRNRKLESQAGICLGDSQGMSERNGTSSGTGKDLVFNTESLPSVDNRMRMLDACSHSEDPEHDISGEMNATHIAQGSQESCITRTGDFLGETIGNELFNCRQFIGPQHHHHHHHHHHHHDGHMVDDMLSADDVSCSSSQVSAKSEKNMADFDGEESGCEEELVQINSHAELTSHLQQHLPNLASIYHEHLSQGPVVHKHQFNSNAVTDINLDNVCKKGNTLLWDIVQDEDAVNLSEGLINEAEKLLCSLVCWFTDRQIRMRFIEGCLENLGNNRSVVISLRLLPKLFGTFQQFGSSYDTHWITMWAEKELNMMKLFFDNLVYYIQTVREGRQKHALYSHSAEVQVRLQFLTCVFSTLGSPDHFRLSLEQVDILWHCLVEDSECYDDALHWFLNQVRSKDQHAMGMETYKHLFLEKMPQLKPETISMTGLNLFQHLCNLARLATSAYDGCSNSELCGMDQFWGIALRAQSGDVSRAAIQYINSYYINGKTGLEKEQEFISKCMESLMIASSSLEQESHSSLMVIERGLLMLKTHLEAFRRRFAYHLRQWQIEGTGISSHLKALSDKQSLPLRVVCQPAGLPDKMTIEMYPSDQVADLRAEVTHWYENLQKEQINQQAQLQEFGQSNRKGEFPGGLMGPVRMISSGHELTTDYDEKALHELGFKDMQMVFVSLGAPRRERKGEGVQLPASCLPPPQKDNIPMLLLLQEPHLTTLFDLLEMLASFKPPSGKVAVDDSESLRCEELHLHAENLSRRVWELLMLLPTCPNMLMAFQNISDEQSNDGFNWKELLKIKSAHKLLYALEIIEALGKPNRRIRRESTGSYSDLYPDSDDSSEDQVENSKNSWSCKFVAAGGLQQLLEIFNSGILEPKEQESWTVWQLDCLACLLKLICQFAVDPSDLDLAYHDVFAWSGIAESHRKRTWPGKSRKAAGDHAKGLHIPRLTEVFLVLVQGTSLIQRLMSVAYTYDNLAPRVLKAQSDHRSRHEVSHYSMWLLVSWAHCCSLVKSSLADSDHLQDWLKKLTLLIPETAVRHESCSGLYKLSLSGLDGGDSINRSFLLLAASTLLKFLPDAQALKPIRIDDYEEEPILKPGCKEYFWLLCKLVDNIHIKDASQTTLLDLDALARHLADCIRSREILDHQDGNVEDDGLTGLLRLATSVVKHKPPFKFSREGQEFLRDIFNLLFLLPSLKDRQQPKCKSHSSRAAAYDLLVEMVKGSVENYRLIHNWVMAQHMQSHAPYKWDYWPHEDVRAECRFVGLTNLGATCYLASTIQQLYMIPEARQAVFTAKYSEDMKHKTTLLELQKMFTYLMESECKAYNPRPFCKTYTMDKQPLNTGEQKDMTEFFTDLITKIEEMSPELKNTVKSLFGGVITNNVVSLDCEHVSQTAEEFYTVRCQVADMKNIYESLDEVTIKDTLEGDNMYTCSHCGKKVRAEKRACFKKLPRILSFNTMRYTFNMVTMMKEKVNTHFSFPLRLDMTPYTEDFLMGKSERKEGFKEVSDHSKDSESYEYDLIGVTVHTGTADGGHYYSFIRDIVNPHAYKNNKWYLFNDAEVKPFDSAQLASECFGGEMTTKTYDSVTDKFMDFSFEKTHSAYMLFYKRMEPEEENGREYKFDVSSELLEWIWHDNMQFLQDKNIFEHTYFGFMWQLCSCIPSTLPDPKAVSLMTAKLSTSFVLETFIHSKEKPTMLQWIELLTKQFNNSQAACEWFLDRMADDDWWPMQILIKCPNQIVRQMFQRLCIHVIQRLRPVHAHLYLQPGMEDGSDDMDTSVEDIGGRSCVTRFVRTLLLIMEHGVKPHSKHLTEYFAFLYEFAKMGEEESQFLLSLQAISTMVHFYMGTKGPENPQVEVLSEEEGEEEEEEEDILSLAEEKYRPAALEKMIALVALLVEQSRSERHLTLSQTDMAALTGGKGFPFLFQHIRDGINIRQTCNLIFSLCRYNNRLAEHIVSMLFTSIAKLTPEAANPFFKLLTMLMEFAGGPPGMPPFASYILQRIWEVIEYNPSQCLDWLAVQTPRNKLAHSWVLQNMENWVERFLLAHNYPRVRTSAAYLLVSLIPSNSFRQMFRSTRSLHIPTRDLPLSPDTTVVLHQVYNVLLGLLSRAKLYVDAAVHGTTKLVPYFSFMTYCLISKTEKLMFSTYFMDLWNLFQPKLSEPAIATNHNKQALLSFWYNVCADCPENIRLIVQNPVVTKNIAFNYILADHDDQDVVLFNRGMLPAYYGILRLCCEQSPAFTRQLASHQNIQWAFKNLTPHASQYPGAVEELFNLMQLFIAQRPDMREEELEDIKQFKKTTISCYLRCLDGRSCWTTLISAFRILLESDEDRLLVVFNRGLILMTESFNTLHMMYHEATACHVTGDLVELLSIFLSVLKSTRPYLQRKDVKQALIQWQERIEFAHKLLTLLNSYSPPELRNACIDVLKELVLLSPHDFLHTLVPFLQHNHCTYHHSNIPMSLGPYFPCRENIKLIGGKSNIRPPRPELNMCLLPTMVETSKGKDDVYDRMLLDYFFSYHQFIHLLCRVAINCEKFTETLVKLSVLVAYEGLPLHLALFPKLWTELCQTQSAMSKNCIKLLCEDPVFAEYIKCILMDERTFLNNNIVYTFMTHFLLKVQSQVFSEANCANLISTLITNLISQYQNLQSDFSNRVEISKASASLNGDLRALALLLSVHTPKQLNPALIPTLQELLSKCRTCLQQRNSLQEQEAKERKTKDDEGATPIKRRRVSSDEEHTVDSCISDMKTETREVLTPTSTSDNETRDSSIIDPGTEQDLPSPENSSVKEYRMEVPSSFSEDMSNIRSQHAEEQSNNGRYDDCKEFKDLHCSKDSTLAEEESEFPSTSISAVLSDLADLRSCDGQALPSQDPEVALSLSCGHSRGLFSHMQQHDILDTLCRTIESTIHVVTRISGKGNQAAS

COCC1C=CCCN1C(=O)CCl (stereo not given)
inactive: [1] -0.0902 | [2] -0.00282 | [3] -0.157 | [4] -0.196 | [5] -0.211
